# Target: ZNF135
# Assay: pooled miR-30 sensor sort-seq; sequence = guide strand
# Details: shRNA
# Note: reference of the scale not given here.
row,Sequence,sensor-assay potency score (higher = more potent)
1,TCTCATTTCTGGAACACTCTGC,0.253
2,TTAAGCATTCGTGACATTCATA,-1.02
3,TATTTCTTCAGAGATGCCTTGC,0.235
4,TGTTCGATAAGTGCTGAGCTGT,-0.66
5,ATGAATATCAGAGTCAACCTGC,0.469

# Target: ZNF146
# Assay: as above
# Details: shRNA
row,Sequence,sensor-assay potency score (higher = more potent)
1,ATGTTTAATGACATACTGCTTT,-0.84
2,TTACATTCGAAAAGCTTCTCGC,-0.0579
3,TTGGATTTGCCACTGAAGGTTT,-0.469
4,TTTATCACCTGAATGAATCCTC,0.519
5,TTAAAGTTAACCTCATTCGTGG,0.427
6,TTTATGAGGTACTTCTTCTGGC,0.438
7,TTAACCTCATTCGTGGTGCTTT,-0.543
8,TTTTATGAGGTACTTCTTCTGG,-0.457
9,TTTCTAATGAAAGCTTTCCCAC,-1.05
10,TTCCACAAACATTGCATTCGTA,0.428
11,TCCACAAACATTGCATTCGTAA,-1.11
12,TTGAGAACTGAGAGAAAGCTTT,-0.35

# Target: ZNF160
# Assay: as above
# Details: shRNA
row,Sequence,sensor-assay potency score (higher = more potent)
1,TTCTGTACTGCTCTTCTCTTTT,-0.536
2,TTTTGAGTGAAGCTCTTGCCAC,-0.929
3,TAGGCTTGAACGAACACTGAAG,-0.806
4,TTTCTTGCTATTTTCACACAGC,-0.0844
5,TCTATGTCTCTTCTGTCGCGTT,-0.213
6,TTACCTATTACTCTCCTCCCAC,-0.496
7,TGAATTTTGAGTGAAAACCTTG,-0.306
8,TTGATCTCTTTTACCTTCTTTC,-0.844
9,TGTCTTTCCAACACCACTGTGT,0.215
10,TTCTATGTCTCTTCTGTCGCGT,0.15
11,TATGTTTACATGATGTCTCTTG,0.273
12,TAAACAACAGGTATTGCTCTTT,0.3

# Target: ZNF169
# Assay: as above
# Details: shRNA
row,Sequence,sensor-assay potency score (higher = more potent)
1,TAGAAGGAGGGCTATCTTCTGG,-0.694
2,TTCGTCGCCTTGCTCCAGCTGT,-0.551
3,ATATTGTCTGAGGAGCTGCGAG,-1.34
4,TAGCGCATATTGTCTGAGGAGC,-1.15
5,TTGATAAGGTCTGATCTCTGGC,0.151
6,TTTTTCACTAGAGCATCTTGGA,0.14
7,TAAGGTGTGACTTCTGGCCAAG,-0.969
8,TTTCTTAATGAGCTGTCGGGGC,-0.62
9,TAGAGCATCTTGGAGCTTCTAG,-0.619
10,TATTGTCTGAGGAGCTGCGAGC,-1.19
11,TTCAACATTGTGTCTGACCCCC,0.288
